Test results: the supplement of paper PMC8728848
This excerpt belongs to a sample that is enriched for the strongest signals.

Assays:
Test in all cases: glycan array binding signal (z-score within array); higher = stronger binding
Details in all cases: glycan notation: IUPAC condensed, linker removed
[1] = target: Fuc(a1-2)Gal(b1-4)[Fuc(a1-3)]GlcNAc(b1-3)GalNAc
Summary of the method: (§1)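 Arrays were curated from the Consortium for Functional Glycomics database, 3228 in total, and kept only where the protein sequence was available. Binding is expressed as a within-array Z-score. This score was averaged across arrays of the same protein sequence at different concentrations or buffers and across linkers, and negative values can be read as non-binding.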

[2] = target: Fuc(a1-2)[Gal(a1-3)]Gal(b1-3)GlcNAc
Summary of the method: as §1

[3] = target: Fuc(a1-2)[Gal(a1-3)]Gal(b1-3)GlcNAc(b1-2)Man(a1-3)[Fuc(a1-2)[Gal(a1-3)]Gal(b1-3)GlcNAc(b1-2)Man(a1-6)]Man(b1-4)GlcNAc(b1-4)GlcNAc
Summary of the method: as §1

[4] = target: Fuc(a1-2)[Gal(a1-3)]Gal(b1-3)GlcNAc(b1-2)Man(a1-3)[Fuc(a1-2)[Gal(a1-3)]Gal(b1-3)GlcNAc(b1-2)Man(a1-6)]Man(b1-4)GlcNAc(b1-4)[Fuc(a1-6)]GlcNAc
Summary of the method: as §1

[5] = target: Fuc(a1-2)[Gal(a1-3)]Gal(b1-3)GlcNAc(b1-6)GalNAc
Summary of the method: as §1

[6] = target: Fuc(a1-2)[Gal(a1-3)]Gal(b1-4)Glc
Summary of the method: as §1

[7] = target: Fuc(a1-2)[Gal(a1-3)]Gal(b1-4)GlcNAc
Summary of the method: as §1

[8] = target: Fuc(a1-2)[Gal(a1-3)]Gal(b1-4)GlcNAc(b1-2)Man
Summary of the method: as §1

[9] = target: Fuc(a1-2)[Gal(a1-3)]Gal(b1-4)GlcNAc(b1-2)Man(a1-3)[Fuc(a1-2)[Gal(a1-3)]Gal(b1-4)GlcNAc(b1-2)Man(a1-6)]Man(b1-4)GlcNAc(b1-4)GlcNAc
Summary of the method: as §1

[10] = target: Fuc(a1-2)[Gal(a1-3)]Gal(b1-4)GlcNAc(b1-2)Man(a1-3)[Fuc(a1-2)[Gal(a1-3)]Gal(b1-4)GlcNAc(b1-2)Man(a1-6)]Man(b1-4)GlcNAc(b1-4)[Fuc(a1-6)]GlcNAc
Summary of the method: as §1

[11] = target: Fuc(a1-2)[Gal(a1-3)]Gal(b1-4)GlcNAc(b1-3)GalNAc
Summary of the method: as §1

[12] = target: Fuc(a1-2)[Gal(a1-3)]Gal(b1-4)GlcNAc(b1-6)GalNAc
Summary of the method: as §1

[13] = target: Fuc(a1-2)[Gal(a1-3)]Gal(b1-4)[Fuc(a1-3)]GlcNAc
Summary of the method: as §1

[14] = target: Fuc(a1-3)[Gal(b1-4)]GlcNAc(b1-2)Man(a1-3)[Fuc(a1-3)[Gal(b1-4)]GlcNAc(b1-2)Man(a1-6)]Man(b1-4)GlcNAc(b1-4)GlcNAc
Summary of the method: as §1

[15] = target: Fuc(a1-3)[Gal(b1-4)]GlcNAc(b1-3)Gal(b1-3)[Fuc(a1-4)]GlcNAc
Summary of the method: as §1

[16] = target: Fuc(a1-3)[Gal(b1-4)]GlcNAc(b1-3)Gal(b1-4)[Fuc(a1-3)]GlcNAc(b1-3)Gal(b1-4)[Fuc(a1-3)]GlcNAc
Summary of the method: as §1

[17] = target: Fuc(a1-3)[Gal(b1-4)]GlcNAc(b1-6)GalNAc
Summary of the method: as §1

[18] = target: Fuc(a1-3)[Gal3S(b1-4)]GlcNAc6S
Summary of the method: as §1

[19] = target: Gal(a1-3)Fuc(a1-2)Gal(b1-4)GlcNAc(b1-3)[Gal(a1-3)Fuc(a1-2)Gal(b1-4)GlcNAc(b1-6)]GalNAc
Summary of the method: as §1

[20] = target: Gal(b1-3)GlcNAc(b1-2)Man(a1-3)[Gal(b1-3)GlcNAc(b1-2)Man(a1-6)]Man(b1-4)GlcNAc(b1-4)GlcNAc
Summary of the method: as §1

[21] = target: Gal(b1-3)GlcNAc(b1-3)Gal(b1-4)GlcNAc(b1-3)Gal(b1-4)GlcNAc(b1-2)[Gal(b1-3)GlcNAc(b1-3)Gal(b1-4)GlcNAc(b1-3)Gal(b1-4)GlcNAc(b1-6)]Man(a1-6)[Gal(b1-3)GlcNAc(b1-3)Gal(b1-4)GlcNAc(b1-3)Gal(b1-4)GlcNAc(b1-2)Man(a1-3)]Man(b1-4)GlcNAc(b1-4)[Fuc(a1-6)]GlcNAc
Summary of the method: as §1

[22] = target: Gal(b1-4)GlcNAc(b1-2)Man(a1-3)Man(b1-4)GlcNAc(b1-4)GlcNAc
Summary of the method: as §1

[23] = target: Gal(b1-4)GlcNAc(b1-2)Man(a1-3)[GlcNAc(b1-2)Man(a1-6)]Man(b1-4)GlcNAc(b1-4)GlcNAc
Summary of the method: as §1

[24] = target: Gal(b1-4)GlcNAc(b1-2)[Gal(b1-4)GlcNAc(b1-4)]Man(a1-3)[Gal(b1-4)GlcNAc(b1-2)Man(a1-6)]Man(b1-4)GlcNAc(b1-4)GlcNAc
Summary of the method: as §1

[25] = target: Gal(b1-4)GlcNAc(b1-3)Gal(b1-3)GalNAc
Summary of the method: as §1

[26] = target: Gal(b1-4)GlcNAc(b1-3)Gal(b1-3)GlcNAc
Summary of the method: as §1

[27] = target: Gal(b1-4)GlcNAc(b1-3)Gal(b1-4)Glc
Summary of the method: as §1

[28] = target: Gal(b1-4)GlcNAc(b1-3)Gal(b1-4)GlcNAc(b1-3)Gal(b1-4)GlcNAc(b1-2)Man(a1-3)[Gal(b1-4)GlcNAc(b1-3)Gal(b1-4)GlcNAc(b1-3)Gal(b1-4)GlcNAc(b1-2)Man(a1-6)]Man(b1-4)GlcNAc(b1-4)[Fuc(a1-6)]GlcNAc
Summary of the method: as §1

[29] = target: Gal(b1-4)GlcNAc(b1-3)Gal(b1-4)GlcNAc(b1-3)Gal(b1-4)GlcNAc(b1-3)Gal(b1-4)GlcNAc(b1-3)Gal(b1-4)GlcNAc(b1-3)Gal(b1-4)GlcNAc(b1-2)Man(a1-3)[Gal(b1-4)GlcNAc(b1-3)Gal(b1-4)GlcNAc(b1-3)Gal(b1-4)GlcNAc(b1-3)Gal(b1-4)GlcNAc(b1-3)Gal(b1-4)GlcNAc(b1-3)Gal(b1-4)GlcNAc(b1-2)Man(a1-6)]Man(b1-4)GlcNAc(b1-4)GlcNAc
Summary of the method: as §1

Gal3S(b1-4)GlcNAc = target: Gal3S(b1-4)GlcNAc
Summary of the method: as §1

B1: EEA (Euonymus europaeus) (protein)
chain: MASTIIATGPTYRVYCRAAPNYNMIVGKGVAFLAPIDETNELQYWYKDDTYSYIKDEAGLPAFSLVNKATGLTLKHSNHHPVPVKLVTYNPNVVDESVLWSQADDRGDGYSAIRSLTNPASHLEAAPLNDWSYNGAIIMGGVWIDAYNQQWKIEPHTG
- glycan array binding signal (z-score) [1]: 0.023
- glycan array binding signal (z-score) [2]: 5.83
- glycan array binding signal (z-score) [3]: 5.22
- glycan array binding signal (z-score) [4]: 3.76
- glycan array binding signal (z-score) [5]: 3.77
- glycan array binding signal (z-score) [6]: 4.49
- glycan array binding signal (z-score) [7]: 6.17
- glycan array binding signal (z-score) [8]: 3.94
- glycan array binding signal (z-score) [9]: 11.4
- glycan array binding signal (z-score) [10]: 5.12
- glycan array binding signal (z-score) [11]: 4.01
- glycan array binding signal (z-score) [12]: -0.195
- glycan array binding signal (z-score) [13]: -0.181
- glycan array binding signal (z-score) [14]: -0.21
- glycan array binding signal (z-score) [15]: -0.169
- glycan array binding signal (z-score) [16]: -0.252
- glycan array binding signal (z-score) [17]: -0.124
- glycan array binding signal (z-score) [18]: -0.209
- glycan array binding signal (z-score) [19]: 4.66
- glycan array binding signal (z-score) [20]: -0.157
- glycan array binding signal (z-score) [21]: -0.049
- glycan array binding signal (z-score) [22]: -0.282
- glycan array binding signal (z-score) [23]: -0.235
- glycan array binding signal (z-score) [24]: -0.173
- glycan array binding signal (z-score) [25]: -0.23
- glycan array binding signal (z-score) [26]: -0.101
- glycan array binding signal (z-score) [27]: -0.156
- glycan array binding signal (z-score) [28]: -0.144
- glycan array binding signal (z-score) [29]: -0.159
- glycan array binding signal (z-score) (Gal3S(b1-4)GlcNAc): -0.217
